Screening data as filed in PubChem.
Gal4-VP16 FLuc: Gal4-VP16 reporter inhibition counter-screen; Drosophila S2 Gal4-VP16 UAS-luciferase, luminescence, 20 h; Potency, µM (titrated, usually from 53.6 µM), for the others: top-dose activity, negative = inhibition, actives largely listed as inhibitors; 3.5% of 310,000 active; AID 2546;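 also: Gal4-VP16 expression switched on by copper sulfate through the metallothionein promoter; nearly all actives have a fitted effect of over 50% in size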
RORg inh: blocks mouse ROR gamma transcriptional activity; 5.4% of 310,000 active; AID 2551; P51450; Drosophila S2 Gal4-RORgamma UAS-luciferase reporter, 20 h; Potency, µM (series often up to 53.6 µM), for the others: at the highest dose activity change, negative = inhibition, hits mostly inhibitors; also: nearly all actives have a fitted effect of over 60% in size
Target sequence (P51450 whole entry, looked up, the tested form may be a part): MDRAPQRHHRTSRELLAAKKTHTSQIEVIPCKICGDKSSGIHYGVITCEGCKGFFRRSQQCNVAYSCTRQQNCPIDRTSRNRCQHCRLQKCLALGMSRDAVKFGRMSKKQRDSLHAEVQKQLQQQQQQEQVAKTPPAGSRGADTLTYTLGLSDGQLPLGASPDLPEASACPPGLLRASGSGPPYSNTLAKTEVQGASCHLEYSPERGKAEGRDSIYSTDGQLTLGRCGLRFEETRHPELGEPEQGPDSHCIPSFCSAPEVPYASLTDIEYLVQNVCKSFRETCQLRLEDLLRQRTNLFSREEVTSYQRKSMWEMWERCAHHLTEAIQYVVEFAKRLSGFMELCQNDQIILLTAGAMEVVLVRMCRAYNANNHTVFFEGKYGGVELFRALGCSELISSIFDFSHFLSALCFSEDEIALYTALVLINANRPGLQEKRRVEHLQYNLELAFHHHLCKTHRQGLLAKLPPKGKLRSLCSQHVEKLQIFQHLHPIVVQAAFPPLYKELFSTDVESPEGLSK
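Schneider cells (Drosophila), stable Gal4 DBD–ROR gamma + UAS-luc; 1 hr cmpd preincubation; Cu2+ induction 700 uM final; 20 hr ambient; luminescence.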
KinaseGlo FLuc: Kinase-Glo luciferase inhibition (counter-screen). Q27757. Kinase-Glo luciferase, ATP luminescence, 8 min. Potency, µM (highest dose often 38.3 µM), for the others: at the top dose activity change, negative = inhibition, actives largely listed as inhibitors. 0.28% of 200,000 active. AID 1379; also: nearly all actives have a fitted effect of over 60% in size
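Kinase-Glo luciferase light output from ATP and luciferin was measured with 10 uM ATP, within the enzyme's linear range. Buffer: 50 mM imidazole pH 7.2, 50 mM KCl, 7 mM MgCl2, 0.01% Tween 20, 0.05% BSA; luminescence read after 8 min at ambient temperature.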
Starred values were filed as active, the others as inactive; ? = inconclusive; . = not tested or not shown; [ ] = another dose, or the depositor's remark. Hits are enriched below; roughly 6.2% of the tested compounds scored in any of these assays. Calls follow the shape of the dose curve; as a rule, active = well fitted curve in the direction sought with a large enough effect; inconclusive = small, poorly fitted or top-dose-only effect, or another doubt; inactive = no such curve, though single readings can be large; an effect the other way counts as inactive or inconclusive. % is scaled to controls: 0 for no effect and ±100 for the full control effect; potency is read from the fitted curve at half-maximal effect.

SMILES	Gal4-VP16 FLuc	RORg inh	KinaseGlo FLuc
O=C1c2ccccc2CN2C(=O)c3ccccc3CN12	-5%	21%	.
O=c1c(-c2ccc(F)cc2)nc2cnc(N3CCNCC3)nc2n1-c1ccccc1	-13%	-40%	.
CCOc1ccccc1CN1CCNC(=O)C1CC(=O)NCCN1CCOC1=O (stereo unspecified)	8%	-17%	.
COc1ccc(N2CCN(C(=O)C3(S(=O)(=O)c4ccc(C)cc4)CC3)CC2)cc1	6%	-15%	.
Cc1ccsc1C=Nc1ccc(O)cc1	?	10µM*	-7%
C/C=C1\C2C=C(C)C[C@@]1(N)c1ccc(=O)[nH]c1C2	1%	18%	1%
COc1ccc(Cc2noc(CN(C)Cc3ccc(-n4cccn4)cc3)n2)cc1OC	-3%	25%	-3%
Cc1ccc(S(=O)(=O)NC(=NC2CCCCC2)c2ccccc2)cc1	2%	-18%	.
C=CCn1cc(C(=O)OC)c(=O)c2cc(S(=O)(=O)N(CC)CC)ccc21	?	2%	-4%
Cc1cc(OCCCC(=O)NC2=NCCS2)ccc1Cl	?	-28%	0%
CC(C)(C)OC(=O)N1CCN(C(=O)c2[nH]cnc2C(=O)N[C@@H](Cc2ccccc2)C(=O)OCc2ccccc2)CC1	?	11µM*	.
COc1ccccc1NC(=O)C1CCCN(S(=O)(=O)c2ccc(-n3cnnn3)cc2)C1 (stereo unspecified)	7%	27%	.
COc1ccccc1CCn1c(=O)c(-c2ccc(F)c(F)c2)nc2cncnc21	-15%	-13%	.
CC(C)CCCC(C)C1CCC2C3CC=C4CC(O)CC[C@@]4(C)C3CC[C@@]12C (stereo partly specified)	3%	3%	2%
CCc1nc(SCCO)c2oc3ccccc3c2n1	-13%	-15%	-1%
O=C(N/N=C/c1ccccn1)c1cc(-c2ccccc2)nc2ccccc12	0.79µM*	0.5µM*	.
Nc1nc(SCC(=O)Nc2ccc(Oc3ccccc3)cc2)n[nH]1	18µM*	?	0%
O=C(CSc1nnc(-c2cnccn2)n1Cc1ccco1)c1ccccc1	6%	29%	0%
CCOC(=O)CNC(=O)C1c2ccccc2Oc2ccccc21	-7%	-6%	.
Cc1ccc(C(=O)Nc2ccc(S(=O)(=O)Nc3cnc4ccccc4n3)cc2)cc1	5%	?	.
Clc1ccccc1NN(Cc1ccncc1)c1ccccc1Cl	.	.	-4%[7.66 µM]
CCc1ccn2cc(-c3ccc4c(c3)OCO4)nc2c1	4.5µM*	1.1µM*	.
COc1ccc2[nH]c3c(=O)n(CCCC(=O)NC4CCCCC4C)c(=S)[nH]c3c2c1 (stereo unspecified)	-16%	-32%	.
Oc1cccc2ccc(Nc3ccccn3)nc12	2%	12%	-3%
COc1ccc(Cl)cc1NC(=S)NN1CCOCC1	?	5µM*	0%
SMILES	Gal4-VP16 FLuc	RORg inh	KinaseGlo FLuc
CC(C)(C)N=C1NN=C(c2cc3ccccc3o2)CS1	?	6.3µM*	.
CCCC(=O)NC(=S)Nc1ccc(N2CCN(C(=O)c3cccs3)CC2)cc1	?	7.9µM*	3%
Cc1cccc(Nc2nnc(SCC(=O)Nc3ccccc3[N+](=O)[O-])s2)c1C	-15%	18µM*	0%
Fc1ccc(-n2c(Cc3cccs3)n[nH]c2=S)cc1Cl	-6%	14µM*	0%
O=C(NC(=S)NNC(=O)c1ccccc1[N+](=O)[O-])c1ccccc1	3.2µM*	4.5µM*	0%
Cc1ccc(C(=O)Nc2ccc(C(=O)O)cc2)cc1S(=O)(=O)NCc1ccccc1	-10%	10%	1%
CC(C)C(=O)Nc1cccc(NC(=S)NC(=O)c2ccc(Cl)cc2)c1	?	6.3µM*	0%
CC(OC(=O)c1ccc(NS(=O)(=O)c2ccc3[nH]c(=O)[nH]c3c2)cc1)C(N)=O (stereo unspecified)	3%	-2%	.
C/C(=N\NC(N)=S)C1C2C3CC4C5CC(C42)C1C53 (stereo unspecified)	?	1.1µM*	-1%
Cc1csc(NC(=O)c2cnccn2)n1	-3%	0%	?
NC(=O)c1c(NC(=S)Nc2ccccc2)sc2c1CCCC2	?	-124%	1%
CC12CCC(C(=O)NCCCn3ccnc3)(OC1=O)C2(C)C (stereo unspecified)	.	-9%[0.365 µM]	-2%
Cc1c(NC(=O)c2ccccc2NC(=O)c2ccccc2)cccc1C(=O)O	-3%	-16%	.
CC1OC(O[C@H]2CC[C@]3(C)C4C=C[C@]56OC[C@@]7(CC[C@@H](C)[C@H](C)C75)[C@H](O)C[C@@]6(C)[C@]4(C)CC[C@H]3C2(C)C)C(OC2OC(CO)C(O)C(O)C2OC2OCC(O)C(O)C2O)C(O)C1O (stereo partly specified)	-21%	1.8µM*	.
